# Measurements taken from the antibiotic and cytotoxicity screens of Wong et al. (2023).
# Hit rate of the full screen: of about 39,000 compounds, about 3,300 (8.5%) were called active. The full list was thinned out, with actives kept by preference.
# System: HepG2
# Experiment: cytotoxicity call (relative viability < 0.9)
# Conditions: 10 µM
row,Structure (SMILES),cytotoxicity call
1,COc1ccc([C@@H]2CC=CC[C@H](C)Oc3ccccc3C(=O)N(C)[C@H](Cc3ccccc3)C(=O)N2)c(OC)c1,inactive
2,C[C@@H]1CCCCO[C@@H](CN(C)C(=O)c2ccncc2)[C@H](C)CN([C@@H](C)CO)C(=O)c2cc(NS(C)(=O)=O)ccc2O1,inactive
3,O=C(NCc1nc2ccccc2[nH]1)C1=C[C@H](c2ccc(Br)cc2)C[C@H](OCc2ccc(CO)cc2)O1,inactive
4,Cc1noc(N)c1C(=O)O,inactive
5,COc1ccc([C@@H](NC(=O)C2CCN(Cc3ccc(Oc4ccccc4)cc3)CC2)c2ccccc2C)cn1,inactive
6,Cc1ccc(S(=O)(=O)N(C)C[C@H]2OCCCC[C@H](C)Oc3ccc(NS(=O)(=O)c4ccc(Cl)cc4)cc3C(=O)N([C@H](C)CO)C[C@H]2C)cc1,inactive
7,O=C(CCCCCCC(=O)Nc1ccccc1O)N/N=C/c1cc(Br)c(O)c(Br)c1,inactive
8,Cc1ccc(S(=O)(=O)Nc2ccc3c(c2)CC(=O)N([C@@H](C)CO)C[C@@H](C)[C@H](CN(C)Cc2ccc(Cl)c(Cl)c2)O3)cc1,inactive
9,C[C@@H]1CCCCO[C@@H](CN(C)S(=O)(=O)c2ccc(Cl)cc2)[C@H](C)CN([C@H](C)CO)C(=O)c2cc(NC(=O)NC3CCCCC3)ccc2O1,active
10,CNC(=O)c1c(F)cccc1Nc1nc(Nc2cc3c(cc2OC)CCN3C(=O)CN(C)C)nc2[nH]ccc12,active
11,C[C@@H]1CCCCO[C@H](CN(C)C(=O)Nc2ccc(F)cc2)[C@@H](C)CN([C@H](C)CO)C(=O)c2cc(NC(=O)Nc3ccc(F)cc3)ccc2O1,inactive
12,C[C@@H]1CN([C@@H](C)CO)C(=O)Cc2cc(NC(=O)Nc3ccccc3)ccc2O[C@@H]1CN(C)Cc1ccc(Oc2ccccc2)cc1,active
13,C[C@@H]1CCCCO[C@H](CN(C)S(=O)(=O)c2ccc(Cl)cc2)[C@@H](C)CN([C@H](C)CO)C(=O)c2cc(NC(=O)Nc3cccc4ccccc34)ccc2O1,inactive
14,C[C@@H]1CCCCO[C@@H](CN(C)C(=O)Nc2ccc(C(F)(F)F)cc2)[C@H](C)CN([C@@H](C)CO)C(=O)c2cc(NS(=O)(=O)c3ccc(Cl)cc3)ccc2O1,inactive
15,C=CC(=O)Nc1ccc([C@@H](CCc2ccc(OC)c(OC)c2)OC(=O)[C@@H]2CCCCN2C(=O)C(=O)C(C)(C)CC)cc1,inactive
16,O=C(Cc1ccccn1)NCC[C@@H]1CC[C@@H](NC(=O)CN2CCOCC2)[C@@H](CO)O1,inactive
17,CNC[C@@H]1Oc2ccc(NC(=O)Cn3cnnn3)cc2CC(=O)N([C@@H](C)CO)C[C@H]1C,active
18,COC(=O)C1=CC(CCCO)=C[C@@H](c2ccc(CN3CCCC3)cc2)N(Cc2sc3ccccc3c2Cl)C=C1C(=O)OC,inactive
19,COc1ccc(S(=O)(=O)N(C)C[C@H]2OCCCC[C@H](C)Oc3ccc(NC(=O)c4ccccc4)cc3C(=O)N([C@H](C)CO)C[C@H]2C)cc1,inactive
20,C[C@@H]1CN([C@H](C)CO)C(=O)Cc2cc(NS(=O)(=O)c3cn(C)cn3)ccc2O[C@@H]1CN(C)CC1CC1,inactive
21,C[C@@H]1CN([C@H](C)CO)C(=O)c2cccc(NC(=O)Nc3ccc(C(F)(F)F)cc3)c2O[C@@H]1CN(C)C(=O)Nc1ccccc1,active
22,COc1cc(CN)cc(OC)c1OC,inactive
23,C[C@H](CO)N1C[C@H](C)[C@H](CN(C)Cc2ccc(C(F)(F)F)cc2)Oc2ccc(NC(=O)Nc3ccc(C(F)(F)F)cc3)cc2CC1=O,active
24,Cc1ccc(S(=O)(=O)N(C)C[C@@H]2OCCCC[C@H](C)Oc3ccc(NC(=O)Nc4ccc(C(F)(F)F)cc4)cc3C(=O)N([C@H](C)CO)C[C@@H]2C)cc1,inactive

row,Structure (SMILES),cytotoxicity call
1,Cn1cnc(S(=O)(=O)N[C@@H]2CC[C@H](CC(=O)NCC3CC3)O[C@H]2CO)c1,inactive
2,COc1ccc(CN(C)C[C@H]2Oc3c(NC(=O)Nc4ccc(C(F)(F)F)cc4)cccc3C(=O)N([C@@H](C)CO)C[C@@H]2C)cc1,inactive
3,C[C@H]1CCCCO[C@H](CN(C)Cc2ccc3c(c2)OCO3)[C@@H](C)CN([C@@H](C)CO)C(=O)c2cc(NC(=O)Nc3ccc(C(F)(F)F)cc3)ccc2O1,active
4,CNC[C@H]1Oc2ccc(NC(=O)Cn3cnnn3)cc2CC(=O)N([C@@H](C)CO)C[C@H]1C,inactive
5,C[C@@H]1CN([C@H](C)CO)C(=O)CCCn2cc(nn2)CO[C@@H]1CN(C)C(=O)Nc1cccc(Oc2ccccn2)c1,inactive
6,Cc1ccc(S(=O)(=O)Nc2ccc3c(c2)C(=O)N([C@H](C)CO)C[C@H](C)[C@@H](CN(C)C(=O)NC2CCCCC2)OCCCC[C@@H](C)O3)cc1,inactive
7,C[C@@H]1CN([C@H](C)CO)S(=O)(=O)c2ccc(C#CCN(C)C)cc2O[C@@H]1CN(C)S(=O)(=O)c1cccc(F)c1,inactive
8,C[C@H](O)C#Cc1ccc2c(c1)O[C@@H](CN(C)C(=O)C1CCCCC1)[C@H](C)CN([C@@H](C)CO)S2(=O)=O,inactive
9,C[C@@H]1CN([C@H](C)CO)C(=O)c2cc(NS(=O)(=O)c3ccc(F)cc3)ccc2O[C@@H](C)CCCCO[C@H]1CN(C)Cc1ccc(C(F)(F)F)cc1,inactive
10,C[C@H]1CN([C@@H](C)CO)C(=O)c2cccc(NC(=O)c3ccncc3)c2O[C@H]1CN(C)Cc1ccc(C(=O)O)cc1,inactive
11,C[C@H](CO)N1C[C@H](C)[C@@H](CN(C)Cc2ccc(-c3ccccc3)cc2)Oc2ccc(NC(=O)Cc3ccccc3)cc2C1=O,inactive
12,CC(=O)N(C)CCc1ccc(C)[n+]([O-])c1,inactive
13,COc1ccccc1S(=O)(=O)N(C)C[C@H]1Oc2cc(C#CCC(C)C)ccc2S(=O)(=O)N([C@@H](C)CO)C[C@H]1C,active
14,C[C@H]1CN([C@@H](C)CO)C(=O)c2cc(C#CCN(C)C)cnc2O[C@H]1CN(C)C(=O)c1cnccn1,inactive
15,C[C@@H]1CN([C@@H](C)CO)C(=O)c2cc(NC(=O)Cc3ccccc3)ccc2O[C@@H](C)CCCCO[C@@H]1CN(C)Cc1ccccc1,inactive
16,C[C@H](CO)N1C[C@H](C)[C@@H](CN(C)C(=O)Nc2ccccc2)Oc2ccc(NS(=O)(=O)c3cn(C)cn3)cc2C1=O,inactive
17,C[C@H](CO)N1C[C@H](C)[C@H](CN(C)S(=O)(=O)c2ccc(F)cc2)OCCCC[C@H](C)Oc2ccc(NC(=O)C3CCCCC3)cc2C1=O,inactive
18,COC(=O)[C@@H]1[C@@H](CO)[C@@H]2Cn3c(cccc3=O)[C@@H]2N1C(=O)C1CC1,inactive
19,C[C@H]1CN([C@@H](C)CO)C(=O)CCCn2cc(nn2)CO[C@@H]1CN(C)Cc1ccc(C(=O)Nc2ccccc2N)cc1,inactive
20,CO[C@H]1O[C@H](CO)[C@@H](OC(=O)Nc2ccc3c(c2)OCO3)[C@H](OC(=O)Nc2ccc3c(c2)OCO3)[C@@H]1OC(=O)Nc1ccc2c(c1)OCO2,active
21,Cc1cccc(C)c1NC(=O)c1ccccc1C(=O)O,active
22,COc1ccc(CN(C)C[C@@H]2OCCCC[C@@H](C)Oc3ccc(NC(=O)NC(C)C)cc3C(=O)N([C@H](C)CO)C[C@@H]2C)cc1,inactive
23,C[C@H]1O[C@@H](OC[C@H]2O[C@@H](O[C@H]3CC[C@]4(C)[C@H]5CCC6=C(CC[C@@]7(C(=O)O[C@@H]8O[C@H](CO)[C@@H](O)[C@H](O)[C@H]8O[C@@H]8O[C@H](CO)[C@@H](O)[C@H](O)[C@H]8O)CCC(C)(C)C[C@@H]67)[C@]5(C)CC[C@H]4C3(C)C)[C@H](O)[C@@H](O)[C@@H]2O)[C@H](O)[C@@H](O)[C@@H]1O,inactive
